Experimental data published in PubChem BioAssay (NCI).
About 83,000 compounds went through this panel and 20% of them were active in at least one assay; those are over-represented in the sample as a whole.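 Percent growth is the endpoint: 0 to 100 indicates growth inhibition (40 means 60% inhibition), 0 means no net growth, and negative values indicate cell death.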 Unmarked numbers belong to inactive results. Calls of active or inactive are those of the source.

What follows are compounds tested on NCI-H522 lung (assay: NCI-60 one-dose screen, 48 h (100 = growth as untreated, 0 = no growth, -100 = all killed)). Settings: 10 µM unless noted.
Experimental: Growth inhibition of the NCI-H522 human Non-Small Cell Lung tumor cell line is measured as a screen for anti-cancer activity. Cells are grown in 96 well plates and exposed to the test compound for 48 hours. Compounds are tested at a single concentration, which is 10^-5 M for most compounds. The reported endpoint is percent growth (GI% or GIPRCNT), where numbers from 0 - 100% represent growth inhibition, and numbers from -100% - 0 represent cell death. For example, a value of 40 represents 60% growth inhibition. A value of 0 means no net growth occurred over the course of the experiment. A value of -40 indicates 40% of cells at the beginning of the experiment died by the end of the experiment. A value of -100 means all cells are dead at the end of the experiment.
NCI-60 Human Tumor Cell Lines Screen was performed using the standard one-dose NCI protocol, which is described in more detail at https://dtp.cancer.gov/discovery_development/nci-60/default.htm.
Compounds with GIPRCNT values below 10 were considered active. Activity score was based on GIPRCNT using the following formula: […]
Score is 0 for GIPRCNT values of 100 or above, 50 for GIPRCNT values of 0, and 100 for GIPRCNT values of -100.
For `COc1ccc(C(=O)N2N=C(c3ccc(F)cc3)CC2c2cn(-c3ccccc3)nc2-c2ccccc2)cc1` (stereo not given), the growth was 52.4%.
For `Cc1ccc(C)c(NC(=O)c2sc3c(=O)[nH]cnc3c2C)c1`, the growth was 64.9%.
For `COC(=O)OC1C(O[C@H]2C[C@H]3[C@@H]4CC=C5C[C@@H](O)CC[C@]5(C)[C@H]4CC[C@]3(C)[C@H]2[C@H](C)C(=O)CCC(C)C)OCC(O)C1OC1OCC(O)C(O)C1OC(=O)c1ccc(OC)cc1` (stereo not given in full), the growth was -49.8% (active).
Compound `CCCCCCCCOC(=O)C(C)OC(=O)OCCOCCOC(=O)OC(C)C(=O)OCCCCCCCC` (stereo not given) has a growth of 114%.
`c1ccc(-c2nnn(-c3ccccc3)n2)cc1` was tested, and the growth was 89.7%.
With `Fc1ccc(-c2nc(-c3ccc(-c4nc5ccc(F)cc5[nH]4)cc3)no2)cc1` the growth was 91.4%.
`CCCNCCC(C)=O` showed a growth of 99.6%.
For `COc1ccc(Oc2nc(Nc3ccc(N4CCOCC4)cc3)ncc2NC(=O)Nc2cccc(OC)c2)cc1`, the growth was 23.7%.
With `NC(N)=N/N=C/c1cccc(Cl)c1Cl` the growth was 80.8%.
With `COc1ccc2[nH]cc(C3(c4c[nH]c5ccc(OC)cc45)C(=O)Nc4ccc(F)cc43)c2c1` the growth was 78.5%.
`Cc1c2c(cc3c1[nH]c1ccccc13)C=NCC2` gave a growth of 75.1%.
Compound `C/C(=N\Nc1ccc([N+](=O)[O-])cn1)c1ccc(N)cc1` has a growth of 85.8%.
With `COc1cc(C2CC(c3ccc(C)cc3)=NN2C=O)ccc1Oc1nc2c(c(=O)n(C)c(=O)n2C)n1C` (stereo not given) the growth was 98.3%.
For `COc1ccccc1/C=N\Nc1ccc([N+](=O)[O-])cn1`, the growth was 101%.
In the case of `O=[N+]([O-])c1ccc(N/N=C\c2ccc(O)cc2O)nc1`, the growth is reported as 10.9%.
In the case of `COc1cc(C2CC(c3cccc(Nc4ccnc5cc(Cl)ccc45)c3)=NN2C=O)cc(OC)c1OC` (stereo not given), the growth is reported as -4.52% (active).
In the case of `CCOC(OCC)c1cnc2nc(NC(C)=O)[nH]c(=O)c2n1`, the growth is reported as 98.8%.
`COC(=O)c1ccc2c(c1)nc(-c1ccc(Cl)cc1)n2-c1cc(C(C)(C)C)[nH]n1` was tested, and the growth was 38%.
`CCCCOc1nc2ccc(C)cc2cc1/C=C/C(=O)/C=C(O)/C=C/c1cc2cc(C)ccc2nc1OCCCC` showed a growth of 85%.
In the case of `CCOC(=O)Nc1ccc2nc(Sc3ccc(Cl)cc3)sc2c1`, the growth is reported as 28.3%.
`CCn1c(Cc2ccccc2Nc2c(Cl)cccc2Cl)nnc1SCC(=O)Nc1ccccc1C(F)(F)F` gave a growth of 55.5%.
For `CCN(CC)CC(=O)Nc1c(C)ccc(N)c1C`, the growth was 74.4%.
With `COC(=O)C(Br)(C(=O)OC)C(Br)C(Br)C(Br)c1ccccc1` (stereo not given) the growth was -84.5% (active).
In the case of `Nc1cc(C(=O)O)cc(C(=O)O)c1`, the growth is reported as 91%.
In the case of `Cc1[nH]c2ccccc2c1C1=CC(=O)C=CC1=O`, the growth is reported as -24.4% (active).
`O=C1N(Cc2ccccc2Cl)c2ccccc2C12NN=C(c1ccccc1)S2` (stereo not given) was tested, and the growth was 75.6%.
In the case of `O=C(N/N=C/c1ccccc1O)c1ccncc1`, the growth is reported as -20% (active).
For `COc1ccc(-c2cc(-c3ccc(OC)cc3)c3sc(=O)[nH]c3n2)cc1`, the growth was 69.1%.
In the case of `COc1ccc(C(=O)OC2C(OC3C(O)COC(O[C@H]4C[C@H]5[C@@H]6CC=C7C[C@@H](O)CC[C@]7(C)[C@H]6CC[C@]5(C)[C@H]4[C@H](C)C(=O)CCC(C)C)C3OC(=O)C(C)C)OCC(O)C2O)cc1` (stereo not given in full), the growth is reported as -46.1% (active).
With `C=C1C(=O)O[C@H]2[C@H]1CC/C(COC(=O)N[C@@H](Cc1c[nH]c3ccccc13)C(=O)OC)=C\CC[C@@]1(C)O[C@@H]21` the growth was -71.1% (active).
With `COc1cc(/C=C/c2cc(/C=C/c3ccc(O)c(OC)c3)n(C(=O)c3ccccc3Br)n2)ccc1O` the growth was 4.2% (active).
With `O=C(CC(=O)C(F)(F)C(F)(F)C(F)(F)F)c1cc2ccccc2o1` the growth was 108%.
With `Fc1cc(-c2cnc3nonc3n2)c(Cl)cc1Cl` the growth was -72.3% (active).
With `ClCc1c(Cl)c(Cl)c(Cl)c(CCl)c1Cl` the growth was -64.6% (active).
In the case of `Cc1ccccc1Nc1n[nH]c(Cc2ccccc2)n1`, the growth is reported as 58%.
`CCCCc1nc(Cl)c(C2CC(c3ccc(S(N)(=O)=O)cc3)=NN2c2cc(Cl)cc(Cl)c2)[nH]1` (stereo not given) showed a growth of 22.7%.
`COc1ccccc1CNCCCN1C(=O)c2ccc3c4c(ccc(c24)C1=O)C(=O)N(CCCOCCCCOCCCN)C3=O` was tested, and the growth was -77.4% (active).
For `NC(=O)N/N=C\c1ccc([N+](=O)[O-])o1`, the growth was 95.8%.
`Clc1cc(Cl)cc(-c2cnc3nonc3n2)c1` was tested, and the growth was -69.3% (active).
`N/C(=N\OC(=O)c1ccccc1)C(C(=O)NOC(=O)c1ccccc1)C1CCCCC1` (stereo not given) was tested, and the growth was -46.9% (active).
